Drawing on the supplement of paper PMC10849652, this text covers log2 fold change for 22 targets.

Of roughly 8,800 targets only a part is listed; those with a hit were picked by preference. About 0.5% of all pairs of compound and target were hits.

Chain of UniProt Q9BQ69 (Q9BQ69 whole entry, looked up): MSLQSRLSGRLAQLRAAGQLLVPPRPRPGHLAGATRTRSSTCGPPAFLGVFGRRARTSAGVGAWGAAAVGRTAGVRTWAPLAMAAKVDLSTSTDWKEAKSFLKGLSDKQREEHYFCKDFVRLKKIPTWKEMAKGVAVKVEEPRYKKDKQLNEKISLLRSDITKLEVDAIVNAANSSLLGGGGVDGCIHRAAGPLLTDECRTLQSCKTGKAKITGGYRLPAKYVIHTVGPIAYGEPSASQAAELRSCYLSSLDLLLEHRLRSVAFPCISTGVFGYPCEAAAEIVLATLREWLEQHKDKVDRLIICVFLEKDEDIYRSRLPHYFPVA
Chain of UniProt P48059 (P48059 whole entry, looked up): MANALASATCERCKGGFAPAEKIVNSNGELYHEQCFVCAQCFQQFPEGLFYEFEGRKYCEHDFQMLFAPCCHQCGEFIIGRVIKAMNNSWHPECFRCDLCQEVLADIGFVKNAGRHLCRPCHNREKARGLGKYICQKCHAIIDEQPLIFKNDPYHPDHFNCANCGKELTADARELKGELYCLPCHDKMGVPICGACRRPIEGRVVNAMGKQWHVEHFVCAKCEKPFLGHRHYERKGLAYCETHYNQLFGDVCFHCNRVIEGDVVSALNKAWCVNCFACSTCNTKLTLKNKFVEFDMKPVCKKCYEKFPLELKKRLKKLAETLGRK
Chain of UniProt Q9NVC6 (Q9NVC6 whole entry, looked up): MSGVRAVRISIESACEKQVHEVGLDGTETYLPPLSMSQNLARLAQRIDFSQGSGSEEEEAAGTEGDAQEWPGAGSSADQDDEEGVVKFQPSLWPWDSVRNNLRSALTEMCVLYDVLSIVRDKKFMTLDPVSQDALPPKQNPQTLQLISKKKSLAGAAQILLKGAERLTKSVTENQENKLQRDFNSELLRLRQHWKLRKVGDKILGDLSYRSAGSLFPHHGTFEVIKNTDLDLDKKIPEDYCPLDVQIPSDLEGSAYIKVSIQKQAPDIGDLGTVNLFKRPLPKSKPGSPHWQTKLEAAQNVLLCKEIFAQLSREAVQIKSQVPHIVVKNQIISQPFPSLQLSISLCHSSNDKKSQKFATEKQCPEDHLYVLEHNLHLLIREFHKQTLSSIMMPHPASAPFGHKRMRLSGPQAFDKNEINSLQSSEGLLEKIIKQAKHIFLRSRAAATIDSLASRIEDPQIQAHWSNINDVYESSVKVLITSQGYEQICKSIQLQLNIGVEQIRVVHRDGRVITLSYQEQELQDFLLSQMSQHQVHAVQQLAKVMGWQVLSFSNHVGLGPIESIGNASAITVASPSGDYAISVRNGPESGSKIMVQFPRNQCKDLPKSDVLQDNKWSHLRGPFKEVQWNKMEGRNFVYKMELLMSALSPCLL
Chain of UniProt O95777 (O95777 whole entry, looked up): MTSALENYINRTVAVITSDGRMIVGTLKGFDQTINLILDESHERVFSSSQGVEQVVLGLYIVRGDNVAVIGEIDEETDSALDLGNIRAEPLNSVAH
Chain of UniProt Q71F56 (Q71F56 whole entry, looked up): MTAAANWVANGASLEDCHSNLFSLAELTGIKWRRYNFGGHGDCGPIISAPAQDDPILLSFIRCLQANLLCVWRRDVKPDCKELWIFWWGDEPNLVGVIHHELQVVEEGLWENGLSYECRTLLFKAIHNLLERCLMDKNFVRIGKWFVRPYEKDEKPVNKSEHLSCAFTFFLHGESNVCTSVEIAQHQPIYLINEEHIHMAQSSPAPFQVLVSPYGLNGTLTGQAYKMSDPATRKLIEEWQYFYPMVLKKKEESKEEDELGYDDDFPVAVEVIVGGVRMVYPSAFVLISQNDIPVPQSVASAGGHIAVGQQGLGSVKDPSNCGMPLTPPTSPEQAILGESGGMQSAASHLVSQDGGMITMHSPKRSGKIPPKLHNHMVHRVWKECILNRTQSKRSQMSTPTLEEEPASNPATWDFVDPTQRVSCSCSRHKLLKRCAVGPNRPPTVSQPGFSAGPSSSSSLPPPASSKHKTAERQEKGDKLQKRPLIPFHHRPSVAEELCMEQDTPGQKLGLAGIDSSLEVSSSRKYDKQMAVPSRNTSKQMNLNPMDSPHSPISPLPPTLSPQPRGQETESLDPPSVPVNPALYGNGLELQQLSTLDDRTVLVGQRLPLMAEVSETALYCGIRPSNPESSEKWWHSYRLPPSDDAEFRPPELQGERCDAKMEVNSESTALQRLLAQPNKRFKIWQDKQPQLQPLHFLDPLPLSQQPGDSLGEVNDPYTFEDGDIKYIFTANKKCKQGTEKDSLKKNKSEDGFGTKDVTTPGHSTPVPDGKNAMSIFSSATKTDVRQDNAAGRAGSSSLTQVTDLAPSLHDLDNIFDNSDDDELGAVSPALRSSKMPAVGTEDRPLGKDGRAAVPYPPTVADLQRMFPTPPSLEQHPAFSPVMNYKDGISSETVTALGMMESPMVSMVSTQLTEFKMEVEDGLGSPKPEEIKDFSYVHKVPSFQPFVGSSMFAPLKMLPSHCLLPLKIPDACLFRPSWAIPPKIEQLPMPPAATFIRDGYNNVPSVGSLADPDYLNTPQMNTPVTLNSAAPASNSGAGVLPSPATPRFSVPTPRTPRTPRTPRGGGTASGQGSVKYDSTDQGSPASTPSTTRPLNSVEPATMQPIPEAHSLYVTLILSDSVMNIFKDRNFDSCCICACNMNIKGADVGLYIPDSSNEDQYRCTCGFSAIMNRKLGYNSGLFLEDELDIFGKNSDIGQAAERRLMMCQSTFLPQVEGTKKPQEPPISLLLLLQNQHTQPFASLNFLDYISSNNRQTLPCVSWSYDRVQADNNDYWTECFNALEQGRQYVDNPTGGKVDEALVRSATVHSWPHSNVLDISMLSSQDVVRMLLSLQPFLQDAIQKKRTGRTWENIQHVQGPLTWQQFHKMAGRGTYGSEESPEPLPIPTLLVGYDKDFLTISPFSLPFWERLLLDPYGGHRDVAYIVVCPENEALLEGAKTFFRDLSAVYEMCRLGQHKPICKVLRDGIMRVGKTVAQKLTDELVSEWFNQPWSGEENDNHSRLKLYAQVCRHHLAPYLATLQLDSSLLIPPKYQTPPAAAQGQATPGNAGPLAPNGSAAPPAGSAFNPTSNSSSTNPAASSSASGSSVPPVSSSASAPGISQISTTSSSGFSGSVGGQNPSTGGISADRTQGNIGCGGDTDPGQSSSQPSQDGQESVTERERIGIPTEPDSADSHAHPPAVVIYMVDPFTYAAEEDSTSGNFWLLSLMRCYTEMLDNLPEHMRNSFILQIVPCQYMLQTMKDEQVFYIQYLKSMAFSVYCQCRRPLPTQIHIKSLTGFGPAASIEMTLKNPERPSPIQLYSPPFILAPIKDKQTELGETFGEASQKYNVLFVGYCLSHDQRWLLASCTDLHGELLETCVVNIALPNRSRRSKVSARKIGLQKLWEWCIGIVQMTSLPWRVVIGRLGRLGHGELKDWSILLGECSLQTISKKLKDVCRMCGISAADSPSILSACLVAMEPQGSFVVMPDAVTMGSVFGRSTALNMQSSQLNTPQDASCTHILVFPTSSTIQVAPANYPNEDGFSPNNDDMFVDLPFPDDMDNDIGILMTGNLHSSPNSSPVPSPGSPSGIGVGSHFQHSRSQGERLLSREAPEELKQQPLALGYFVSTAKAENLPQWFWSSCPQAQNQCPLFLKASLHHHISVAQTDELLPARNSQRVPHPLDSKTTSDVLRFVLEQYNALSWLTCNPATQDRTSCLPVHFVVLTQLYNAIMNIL
Chain of UniProt Q9GZY8 (Q9GZY8 whole entry, looked up): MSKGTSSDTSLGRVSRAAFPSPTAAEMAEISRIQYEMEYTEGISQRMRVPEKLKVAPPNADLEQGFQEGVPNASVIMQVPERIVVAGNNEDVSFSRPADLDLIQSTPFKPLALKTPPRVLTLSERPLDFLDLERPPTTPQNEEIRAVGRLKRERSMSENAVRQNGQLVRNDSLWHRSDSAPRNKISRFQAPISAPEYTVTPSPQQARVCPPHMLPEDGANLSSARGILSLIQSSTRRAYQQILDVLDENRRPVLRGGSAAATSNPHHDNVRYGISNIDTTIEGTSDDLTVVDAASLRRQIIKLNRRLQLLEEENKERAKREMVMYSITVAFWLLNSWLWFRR
Chain of UniProt P36507 (P36507 whole entry, looked up): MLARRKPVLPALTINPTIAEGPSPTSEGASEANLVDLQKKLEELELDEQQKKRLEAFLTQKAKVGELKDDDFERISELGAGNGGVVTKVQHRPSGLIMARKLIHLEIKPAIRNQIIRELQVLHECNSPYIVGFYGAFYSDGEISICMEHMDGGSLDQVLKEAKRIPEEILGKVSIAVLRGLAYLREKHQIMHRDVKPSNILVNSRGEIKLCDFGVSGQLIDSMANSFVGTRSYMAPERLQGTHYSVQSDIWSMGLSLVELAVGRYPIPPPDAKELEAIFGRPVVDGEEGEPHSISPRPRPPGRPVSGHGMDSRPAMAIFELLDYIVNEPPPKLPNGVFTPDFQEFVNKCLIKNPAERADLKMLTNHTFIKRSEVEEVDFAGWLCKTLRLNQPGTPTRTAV
Chain of UniProt Q9NZB8 (Q9NZB8 whole entry, looked up): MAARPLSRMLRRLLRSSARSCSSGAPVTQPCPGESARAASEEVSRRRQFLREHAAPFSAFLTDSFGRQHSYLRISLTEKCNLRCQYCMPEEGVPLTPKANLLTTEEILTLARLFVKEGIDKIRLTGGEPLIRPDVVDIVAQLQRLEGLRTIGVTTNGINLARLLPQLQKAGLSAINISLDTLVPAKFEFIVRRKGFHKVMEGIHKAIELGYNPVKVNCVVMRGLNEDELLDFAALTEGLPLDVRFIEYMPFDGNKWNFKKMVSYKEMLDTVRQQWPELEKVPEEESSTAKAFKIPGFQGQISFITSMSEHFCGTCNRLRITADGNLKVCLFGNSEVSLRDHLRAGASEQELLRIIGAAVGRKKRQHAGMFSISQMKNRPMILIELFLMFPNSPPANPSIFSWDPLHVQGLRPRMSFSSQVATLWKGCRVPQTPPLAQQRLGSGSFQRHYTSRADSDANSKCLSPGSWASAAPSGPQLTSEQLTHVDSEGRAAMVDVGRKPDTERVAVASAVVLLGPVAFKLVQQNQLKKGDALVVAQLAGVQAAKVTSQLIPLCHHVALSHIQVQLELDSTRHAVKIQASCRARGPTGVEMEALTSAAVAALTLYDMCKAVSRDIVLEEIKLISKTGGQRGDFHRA

Compound in the experiment: Cc1ccc(-n2nc(C(C)(C)C)cc2NC(=O)Nc2ccc(OCCN3CCOCC3)c3ccccc23)cc1 [doramapimod]
The experiment can be described thus: log2 fold change, soluble protein after heating vs DMSO (PISA); higher = thermal stabilisation; K562 lysate, 10 uM; active = over 0.2 and 3.5 SD of the protein, either way, in both replicates (recomputed). The procedure, abridged:
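To prepare the extract, K562 pellets were dounce-homogenised in PBS pH 7.4 with 1 mM MgCl2, giving crude material at 1 mg/mL protein. This was treated with 10 μM compound for 30 min, then heated in aliquots for 3 min over 48°C-58°C before pooling and addition of NP-40 to 0.5% at 4°C. Centrifugation at 21,000xg for 90 min left soluble protein in the supernatant, which TMTpro 16plex LC-MS/MS quantified with equalised channel sums. Results are log-two fold changes in thermal stability compared with solvent controls, from duplicates.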
As for LARS2 (UniProt Q15031), the log2 fold change was 0.012 (inactive). For the target LYSMD3 (UniProt Q7Z3D4), the log2 fold change is 0.041 (inactive). For MARK3 (UniProt P27448), the log2 fold change is -0.081 (inactive). The value for MAP2K2 (UniProt P36507) was -0.058 (inactive); that for MAD2L1BP isoform 3 (UniProt Q15013) was 0.12 (inactive). Turning to MOCS1 isoform 8 (UniProt Q9NZB8), the log2 fold change is 0.018 (inactive). Turning to LRRC40 (UniProt Q9H9A6), the log2 fold change is 0.009 (inactive). Turning to MPZL1 (UniProt O95297), the log2 fold change is -0.087 (inactive). As for MON2 isoform 5 (UniProt Q7Z3U7), the log2 fold change is -0.011 (inactive). Turning to LLGL1 (UniProt Q15334), the log2 fold change was 0.006 (inactive). In the case of MRPL10 isoform 2 (UniProt Q7Z7H8), the log2 fold change is 0.104 (inactive). The value for LIMS1 isoform 3 (UniProt P48059) was -0.068 (inactive). MED12 isoform 2 (UniProt Q93074): the log2 fold change was 0.011 (inactive). For METTL7A (UniProt Q9H8H3), the log2 fold change is 0.071 (inactive).

For the target MED17 (UniProt Q9NVC6), the log2 fold change was 0.008 (inactive). For the target LSM8 (UniProt O95777), the log2 fold change is 0.016 (inactive). As for MFF isoform 2 (UniProt Q9GZY8), the log2 fold change is -0.035 (inactive). Turning to LARS (UniProt Q9P2J5), the log2 fold change is -0.009 (inactive). Take MAPK9 (UniProt P45984): the log2 fold change was 0.192 (inactive). As to MED13L (UniProt Q71F56), the log2 fold change is 0.026 (inactive).

For MACROD1 (UniProt Q9BQ69), the log2 fold change was -0.012 (inactive). For MRPL46 (UniProt Q9H2W6), the log2 fold change is 0.024 (inactive).
